# Measurements from the supplement of paper PMC6522484.
# ± gives the standard deviation of the averaged measurements.
# What was measured:
# DLD1 [1] = test: cell viability (CellTiter-Glo) relative to plate median (fraction of plate median); higher = more viable cells; conditions: 5 µM; treatment time 24 h; reporter: 7TFP
# Method in brief: (§1)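 Each entry is a luminescence signal normalised to the plate median, averaged over independent replicates. The replicate count was two, and the cells were colorectal cancer lines with stable lentiviral TCF/Wnt firefly luciferase reporters exposed to library compounds at a final 5 µM for 24 h. Firefly luciferase and CellTiterGlo were measured on parallel plates.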
# HCT116 = test: as above; conditions: 5 µM; treatment time 24 h; reporter: TCF4/Wnt
# Method in brief: as §1
# SW480 [2] = test: as above; conditions: 5 µM; treatment time 24 h; reporter: 7TFP
# Method in brief: as §1
# DLD1 [3] = test: TCF/Wnt firefly luciferase reporter signal relative to plate median (fraction of plate median); higher = higher Wnt reporter signal; conditions: 5 µM; treatment time 24 h; reporter: 7TFP
# Method in brief: as §1
# SW480 [4] = test: as above; conditions: 5 µM; treatment time 24 h; reporter: 7TFP
# Method in brief: as §1
Compound,cell viability (DLD1 [1]),cell viability (HCT116),cell viability (SW480 [2]),TCF/Wnt firefly luciferase reporter signal (DLD1 [3]),TCF/Wnt firefly luciferase reporter signal (SW480 [4])
COC(=O)C(O)c1ccccc1 (stereo not given),1.04 ± 0.021,1.11,1.07 ± 0.035,1.04 ± 0.042,0.876 ± 0.019
CN(C)CCCC1(c2ccc(F)cc2)OCc2cc(C#N)ccc21 (stereo not given),1.02 ± 0.044,1.01 ± 0.061,0.996 ± 0.048,0.964 ± 0.0014,1.01 ± 0.1
CC[C@H]1OC(=O)[C@H](C)C(=O)[C@H](C)[C@@H](O[C@@H]2O[C@H](C)C[C@H](N(C)C)[C@H]2O)[C@](C)(OC)C[C@@H](C)C(=O)[C@H](C)[C@H]2N(CCCCn3cnc(-c4cccnc4)c3)C(=O)O[C@]12C,0.997 ± 0.018,0.968 ± 0.1,1.02 ± 0.04,1.07 ± 0.05,1.07 ± 0.035
CC(=O)O[C@@](C)(CCC=C(C)C)C1CC=C(C)CC1 (stereo not given in full),0.974 ± 0.066,1.02 ± 0.021,0.993 ± 0.067,0.9845 ± 0.0021,1.08 ± 0.028
COC(=O)[C@]1(C)CCC[C@]2(C)c3ccc(C(C)C)cc3C(=O)CC12 (stereo not given in full),1.1 ± 0.13,1.03 ± 0.081,1.05 ± 0.028,1.07 ± 0.25,1.07
Clc1cccc(Cl)c1NC1=NCCN1,0.987 ± 0.033,0.925 ± 0.16,0.988 ± 0.013,1.065 ± 0.0071,1.01 ± 0.11
COc1ccc2c(c1)OC[C@@H](Cc1ccc(OC)c(OC)c1)[C@@H]2O,1.03,1.02 ± 0.12,0.963 ± 0.034,1 ± 0.015,0.973 ± 0.081
CC(=O)O[C@@H]1CO[C@H]2O[C@H]3[C@@H](C(C=O)=C[C@H](O)[C@@H]4C5=C(C(C)C)CC[C@]5(C)CC[C@@]34C)[C@@]2(O)C1=O [Striatal B],1 ± 0.17,0.89 ± 0.16,1.05 ± 0.021,1 ± 0.16,1.025 ± 0.0071
O=c1c2cc(O)c(O)cc2oc2cc(O)c([C@@H]3O[C@H](CO)[C@@H](O)[C@H](O)[C@H]3O)c(O)c12,1.09 ± 0.13,1.045 ± 0.0071,1.05 ± 0.035,0.988 ± 0.06,0.957 ± 0.061
CCCCN1CCCCC1C(=O)Nc1c(C)cccc1C (stereo not given),1.02 ± 0.055,0.949 ± 0.071,1.06 ± 0.042,0.901 ± 0.081,0.887 ± 0.047
O=C1OC(=O)[C@H]2[C@@H]1[C@@H]1CC[C@H]2O1,0.9975 ± 0.0035,0.867 ± 0.079,0.949 ± 0.0085,1.06 ± 0.13,0.892 ± 0.02
C[N+]1(C)C[C@H](O)C[C@H]1C(=O)[O-],1.03 ± 0.014,0.985 ± 0.035,0.967 ± 0.0099,1.06 ± 0.035,0.869 ± 0.025
CC(C)/C(O)=C1/C(=O)O[C@@H](c2ccoc2)[C@]2(C)C(O)[C@@H](O)[C@@]34OC5(C)OC67CC(C)(C(O)[C@]6(O)[C@@H](O)[C@]3(O5)C12)[C@H](CC(=O)O)[C@]74C (stereo not given in full),0.869 ± 0.11,0.985 ± 0.05,1 ± 0.026,1.04 ± 0.028,1.02 ± 0.042
CCN(CC)CCOc1ccc2c(c1)C(=O)c1cc(OCCN(CC)CC)ccc1-2,0.941 ± 0.083,0.925 ± 0.072,0.998 ± 0.045,1.05 ± 0.093,1.02 ± 0.06
O=C(O)Cc1ccccc1Nc1c(Cl)cccc1Cl,0.955 ± 0.078,0.938 ± 0.037,0.96 ± 0.032,0.95 ± 0.05,0.848 ± 0.13
COc1ccc(-c2coc3cc(OC(C)=O)cc(OC(C)=O)c3c2=O)cc1,1.01 ± 0.023,0.994 ± 0.079,0.976 ± 0.0057,1.34 ± 0.3,1.23 ± 0.16
O=c1c(O)c(-c2ccccc2)oc2cc(O)ccc12,1 ± 0.05,1.06 ± 0.057,1.035 ± 0.0071,1.01 ± 0.044,0.925 ± 0.1
C[n+]1cccc(C(=O)[O-])c1,1.03 ± 0.021,0.938 ± 0.0085,1.01 ± 0.018,1.15 ± 0.071,1.11 ± 0.092
CCn1cc(C(=O)O)c(=O)c2cc(F)c(N3CCN(C)CC3)cc21,1 ± 0.04,1.015 ± 0.0071,0.982 ± 0.018,1.19 ± 0.035,1.05 ± 0.078
Cc1ccc2c(Cl)cc(Cl)c(O)c2n1,1.01 ± 0.021,1.01 ± 0.15,1.07,1.06 ± 0.22,1.04 ± 0.067
NC[C@H]1O[C@H](O[C@H]2[C@H](O[C@@H]3O[C@H](CO)[C@@H](O)[C@H]3O)[C@@H](O)[C@H](N)C[C@@H]2N)[C@H](N)[C@@H](O)[C@@H]1O,0.955 ± 0.018,0.996 ± 0.0014,0.962 ± 0.0014,1.04 ± 0.057,0.994 ± 0.023
COc1ccc([C@@H]2CC(=O)c3c(O)cc(O[C@@H]4O[C@H](CO[C@@H]5O[C@@H](C)[C@H](O)[C@@H](O)[C@H]5O)[C@@H](O)[C@H](O)[C@H]4O)cc3O2)cc1O,0.995 ± 0.0014,0.973 ± 0.038,1.02 ± 0.014,1.04 ± 0.17,0.988 ± 0.031
Oc1ccc([C@H]2Oc3cc(O)cc(O)c3C[C@H]2O)cc1,1.045 ± 0.0071,1.01 ± 0.14,0.974 ± 0.021,1.01 ± 0.12,1.01 ± 0.07
COc1ccc(-c2coc3cc(O)ccc3c2=O)c(OC)c1,0.989 ± 0.016,1.01 ± 0.067,1.04 ± 0.05,1.035 ± 0.0071,1.01 ± 0.064
CCC(CCC(C)C1CCC2C3CCC4CC(O)CCC4(C)C3CCC12C)C(C)C (stereo not given),1.11 ± 0.057,1.06 ± 0.021,1.06 ± 0.021,1.23 ± 0.078,1.01 ± 0.015
COC(=O)c1c(C)cc(OC(=O)c2c(C)cc(O)c(C=O)c2O)c(C)c1O,1.06 ± 0.021,1.07 ± 0.092,1.06 ± 0.064,1 ± 0.14,1.04 ± 0.028
O=c1c(-c2ccc(O)cc2)coc2cc(O)ccc12,1.01,0.9665 ± 0.0021,0.902 ± 0.0042,0.978 ± 0.059,0.971 ± 0.025
CCCC(C(=O)OCCN(CC)CC)(c1ccccc1)c1ccccc1,1.03 ± 0.098,0.972 ± 0.04,1.03 ± 0.028,1.22 ± 0.22,1.06
CCCCC/C=C/CCC(=O)N[C@H]1[C@H](Oc2c3cc4cc2Oc2ccc(cc2Cl)[C@@H](O[C@@H]2O[C@H](CO)[C@@H](O)[C@H](O)[C@H]2NC(C)=O)[C@@H]2NC(=O)[C@H](NC(=O)[C@@H]4NC(=O)[C@H]4NC(=O)C(Cc5ccc(c(Cl)c5)O3)NC(=O)[C@H](N)c3ccc(O)c(c3)Oc3cc(O)cc4c3)c3ccc(O)c(c3)-c3c(OC4O[C@H](CO)[C@@H](O)[C@H](O)[C@@H]4O)cc(O)cc3[C@@H](C(=O)O)NC2=O)O[C@H](CO)[C@@H](O)[C@@H]1O (stereo not given in full) [TEICOPLANIN [A(2-1) shown]],1.04 ± 0.035,1.01 ± 0.07,1.02 ± 0.083,0.971 ± 0.0071,1 ± 0.04
